Bioassay records (PubChem BioAssay)
AMA1-RON2 inh: qHTS for Inhibitors of AMA1-RON; Towards Development of Antimalarial Drug Lead: Primary Screen; Plasmodium falciparum AMA1 (3D7) - RON2 peptide interaction; AlphaScreen AMA1-biotinylated RON2 peptide binding; Potency, µM (series often up to 58.2 µM), for inactives: at the highest dose activity change, negative = inhibition, usual class: inhibitors; actives 0.2% (n = 360,000);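 further: potency means the concentration at half of the fitted maximal effect; 0% = vehicle wells and -100% = peptide control; nearly all actives have a fitted effect of over 45% in size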
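AMA1 (3D7) with his tag at 25 nM final met compounds first, then biotinylated RON2 peptide at 25 nM; detection used donor plus acceptor beads, 10 µg/mL apiece, read by AlphaScreen after 30 min at room temperature.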
CHX counter: Cycloheximide Counterscreen for Small Molecule Inhibitors of Shiga Toxin; cell reporter, cycloheximide protein synthesis inhibition counterscreen; actives 12% (n = 300,000); max response, %; AID 2314, 2010; in the data active means max response mostly above about 13%, no sharp cut-off; inactive means mostly below about 14%; further: read at 38.3 µM for the half of the compounds with a filed dose; 0% is about no effect
Shiga toxin inh: A qHTS for Small Molecule Inhibitors of Shiga Toxin; Vero cells, Shiga toxin protein synthesis inhibition reporter; inhibition, % at 38.7 µM; actives 9.2% (n = 290,000); in the data active means inhibition mostly above about 28%, no sharp cut-off; inactive means mostly below about 43%; further: 0% is about no effect
Pf growth 96h: Primary qHTS for delayed death inhibitors of the malarial parasite plastid, 96 hour incubation. Potency, µM (titrated, usually from 28.7 µM), for inactives: top-dose activity change, negative = inhibition, most hits filed as inhibitors. AID 504834, 2011. P. falciparum luciferase reporter growth, 96 h. actives 6.9% (n = 320,000); further: potency means the concentration at half of the fitted maximal effect; on the % scale 0 is the no-effect control and ±100 the full control effect
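Cell-based qHTS: luciferase-tagged P. falciparum in erythrocytes (2% hematocrit, 0.05% parasitemia final) incubated with compounds for 96 hours, 37 C, 5% CO2; luciferase detection reagent then added and luminescence measured.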
Pf growth 48h: Primary qHTS for delayed death inhibitors of the malarial parasite plastid, 48 hour incubation | P. falciparum luciferase growth in erythrocytes, 48 h | Potency, µM (series often up to 28.7 µM), without a hit: at the top dose activity change, negative = inhibition, most hits filed as inhibitors | actives 5.9% (n = 310,000) | AID 504832, 2011; further: potency means the concentration at half of the fitted maximal effect; on the % scale 0 is the no-effect control and ±100 the full control effect
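A one-generation exposure of luciferase-tagged malaria parasites in RPMI 1640/Albumax erythrocyte culture, 37 C and 5% CO2. Inhibition is inferred from decreased luminescence after adding detection reagent.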
SARS PLpro yeast: qHTS of Yeast-based Assay for SARS-CoV PLP. Potency, µM (highest dose often 32.9 µM), without a hit: at the top dose activity, positive = growth rescue, usual class: activators. S. cerevisiae expressing SARS-CoV PLpro, growth rescue. actives 0.19% (n = 330,000). AID 485353, 2010; calls by dose curve; further: potency means the concentration at half of the fitted maximal effect; 0% is about no effect; nearly all actives have a fitted effect of over 55% in size
* marks the source's active call; other numbers are inactive results; i = inactive; ? = inconclusive; / = no result given. A selection: hits, their analogues and other compounds. The true share with any hit is near 19%. Unless noted, the call rests on the fitted dose curve; in most records, active means well fitted curve in the direction sought with a large enough effect; inconclusive means small, poorly fitted or top-dose-only effect, or another doubt; inactive means no such curve, though single readings can be large; an effect the other way counts as inactive or inconclusive.

SMILES | AMA1-RON2 inh | CHX counter | Shiga toxin inh | Pf growth 96h | Pf growth 48h | SARS PLpro yeast
CC(C)(C)OC(=O)N/N=C/c1cccc([N+](=O)[O-])c1 | 0.0% | 50.1* | 82.4* | ? | i | 0.6%
COc1cc2nc(CN3CCN(c4ncc(C(F)(F)F)cc4Cl)CC3)[nH]c(=O)c2cc1OC | / | 8.1 | -6.7 | ? | -0.7% | 10.1%
COc1ccc(-c2oc3ccccc3c2C(=O)OCc2ccccc2)cc1 | 72.8% | 31.0* | 33.7* | ? | 19.2% | -3.4%
CCOc1cccc(C(=O)Nc2ccc3ccccc3c2)c1 | -1.9% | 20.6* | 36.8 | -55.0% | 110.4% | -0.3%
COc1ccc(Cl)cc1C(=O)NCC(c1ccco1)N1CCCC1 (stereo not given) | -9.9% | -1.6 | 1.6 | 4.15µM* | ? | 0.1%
CCc1cc2cc(C)cc(C)c2[nH]c1=S | 3.2% | 7.6 | 36.8 | 16.6% | 3.0% | 2.2%
Nc1c(S(=O)(=O)c2cccc(Cl)c2)c2nc3ccccc3nc2n1/N=C/c1ccc(O)c(O)c1 | / | -1.7 | -9.2 | -15.6% | 7.38µM* | -2.1%
CC(=O)Nc1c(C(=O)O)oc2ccc(Cl)cc12 | -0.5% | -1.3 | -10.1 | 2.62µM* | -3.5% | 4.8%
COc1cc(C(=O)Nc2ccc3c(c2)Cc2cc(NC(=O)c4cc(OC)c(OC)c(OC)c4)ccc2-3)cc(OC)c1OC | 20.5% | 0.7 | -15.8 | ? | 6.2% | 9.7%
CC1=Nc2cc(C(=O)N3CCCCC3)ccc2Sc2ccc(C)cc21 | -7.2% | 18.1 | -2.6 | 32.3% | 9.28µM* | 2.8%
O=C(CCl)N(CCCNC(=O)C(F)(F)F)c1ccc([N+](=O)[O-])cc1 | 9.7% | 15.1 | 39.7 | ? | 9.28µM* | -0.1%
Cc1cccc(CS(=O)(=O)Cc2ccc(C(=O)NCCc3ccccc3)o2)c1 | -9.6% | 16.9 | -1.2 | ? | -14.6% | 1.9%
O=C1CSC(=S)N1c1cccc(O)c1 | 10.0% | 10.3 | 3.0 | 31.4% | 29.5% | -11.3%
Cc1cccc(C)c1N=C1NN=C(c2ccccc2F)CS1 | 48.6% | 6.7 | 13.9 | ? | -2.1% | 27.0%
CCCC(=O)N1CCCC1(C)C(=O)NCc1ccc(F)cc1Cl (stereo not given) | 12.2% | / | / | / | / | /
COc1ccc(CNc2ccc(Br)cc2)cc1 | 10.6% | 36.4* | 126.3* | -20.2% | 65.0% | -2.5%
CCNC(=O)N(C)C[C@H]1N[C@@](CC)(C(=O)OC)[C@H]2C(=O)N(C)C(=O)[C@@H]12 | 4.4% | / | / | / | / | 1.0%
Cc1nn(C(C)C(=O)NCCCN2CCCC2)c(=O)c2nn(-c3ccccc3)c(C)c12 (stereo not given) | 1.2% | -3.0 | -3.2 | ? | 9.4% | -1.1%
Cc1nc(-c2noc(-c3ccccc3Cl)n2)c(C(F)(F)F)o1 | 9.4% | 60.6* | 46.7* | 19.3% | 91.9% | -1.0%
COc1ccc(C2=NN(C(C)=O)C(c3cccs3)C2)cc1OC (stereo not given) | -2.2% | 22.0* | 34.9* | ? | -5.6% | 2.1%
CCOC(=O)Nc1nc(-c2ccc(F)cc2F)cs1 | 4.9% | 54.5* | 12.0* | ? | 105.5% | -23.8%
N/C(=N\OC(=O)c1cccc2ccccc12)c1cccc([N+](=O)[O-])c1 | -5.6% | 9.7 | 17.5 | 77.8% | 55.5% | 1.1%
COc1ccc2cc(C3CC=C(CO)CN3S(=O)(=O)c3ccccc3[N+](=O)[O-])n(C(=O)OC(C)(C)C)c2c1 (stereo not given) | -21.7% | / | / | / | / | /
Cc1cccc(-n2c(SCc3ccc([N+](=O)[O-])cc3)nnc2-c2c[nH]c3ccccc23)c1 | 2.3% | -3.7 | -4.7 | ? | ? | 0.1%
Cc1noc(C)c1COc1ccc(C(=O)OCC(=O)N2CC(=O)Nc3ccccc32)cc1 | 5.4% | -2.0 | -9.3 | ? | 4.65µM* | -18.6%
SMILES | AMA1-RON2 inh | CHX counter | Shiga toxin inh | Pf growth 96h | Pf growth 48h | SARS PLpro yeast
O=C(CSc1nc2c([nH]c3ccccc32)c(=O)n1-c1ccccc1F)NCC1CCCO1 (stereo not given) | -11.3% | 5.5 | -9.5 | ? | ? | 2.8%
Cc1ccc(-c2ccc(C(=O)Nc3cccc(F)c3)o2)c2ccccc12 | -21.1% | 18.7 | 16.8 | ? | ? | -21.2%
CC(C)(C)NC(=O)CN1CCCN(C(=O)COc2ccc(Cl)c3ccccc23)CC1 | 12.9% | / | / | ? | 11.7µM* | 1.4%
COc1ccc(-c2noc(CN(C)C(=O)c3ccoc3C)n2)cc1 | -1.5% | 24.3* | 25.2 | ? | 18.6% | 1.1%
COc1cc(/C=N/NC(=O)c2nnn(-c3nonc3N)c2C(C)C)ccc1OCc1ccccc1 | -0.1% | 13.0 | 28.9 | 9.28µM* | ? | -0.1%
O=C(Cc1c(C(=O)O)[nH]c2ccccc12)NCCN1CCN(c2ccccc2F)CC1 | 11.7% | -1.8 | 19.8 | -23.6% | 15.8% | 3.3%
c1ccc2c(c1)CSc1ccccc1N2 | -11.4% | / | / | / | / | /
COc1ccccc1CNC(=O)c1ccc(C)s1 | -17.3% | 2.5 | 21.3 | 6.57µM* | 59.9% | 1.3%
Nc1ccc(NC(=O)CCN2CCOCC2)cc1 | 2.6% | 0.4 | 8.7 | ? | ? | 6.9%
CC(=O)Nc1cccc(-c2cc(-c3c(Cl)cccc3Cl)no2)c1 | -5.0% | -2.9 | 4.3 | -18.2% | ? | -20.4%
O=C(O)CCC1(CCC(=O)O)c2ccccc2-c2ccccc21 | 14.1% | -1.8 | -4.6 | 6.57µM* | -5.8% | 0.7%
O=C(NCCCN1CCCC1)c1ccc(CS(=O)(=O)c2ccc(Br)cc2)o1 | -0.1% | -0.5 | 24.0 | ? | / | -2.3%
CCOc1ccc(-n2c(N)c(C(=O)N3CCN(C)CC3)sc2=S)cc1 | -7.9% | -4.2 | -5.9 | ? | 9.5% | 1.5%
O=C(NCCO)c1ccc(CSc2nc3ccccc3[nH]2)cc1 | 6.3% | 17.4* | 18.5 | 94.5% | 54.8% | -29.3%
O=c1[nH]c(/C=C/c2ccccn2)nc2ccccc12 | 13.3% | 55.7* | 69.6* | ? | -28.0% | -4.4%
CN1CCN(C(=O)c2cc(C(C)(C)C)cc(C(C)(C)C)c2)CC1 | 11.3% | -3.8 | 11.1 | 40.0% | -19.4% | 0.0%
CCc1nnc(NC(=O)C2CC(=O)N(CCc3ccccc3)C2)s1 (stereo not given) | 3.0% | 15.6 | 13.2 | ? | -11.0% | 7.2%
O=C([C@H]1O[C@@H](n2ccc(=O)[nH]c2=O)[C@H](O)[C@@H]1O)N1CCSC1 | 5.4% | / | / | / | / | /
Cc1cc(C(=O)COC(=O)c2ccc(O)cc2)c(C)n1CC1CCCO1 (stereo not given) | 4.6% | 58.6* | 107.0* | 288.1% | 286.8% | 0.3%
Cc1cc2sc3ccccc3c(=O)c2c(C)c1O | 5.5% | 71.0* | 84.9* | 28.9% | ? | -3.5%
Cc1nn(-c2ccc(F)cc2)c(Cl)c1/C=N/NC(=O)c1ccc(O)cc1 | -1.6% | 20.1* | 61.1* | -24.4% | ? | 2.5%
Cc1ccc(C(=O)CSc2nc(N)cc(=O)[nH]2)cc1C | 7.4% | -2.3 | 14.3 | 115.5% | 5.6% | -3.7%
CCCCC/C=C\C/C=C\C/C=C\C/C=C\CCCC(=O)N(Cc1ccc(O)c(Cl)c1)Cc1ccc(O)c(Cl)c1 | / | 39.6 | 62.8* | / | / | /
CCN(C(=O)c1ccco1)c1nnc(-c2cccnc2)s1 | 2.0% | 33.7* | 74.7* | ? | 60.6% | -3.7%
CCCCc1nnc(NC(=O)C(C)Sc2nc(O)c(Cc3ccccc3)c(=O)[nH]2)s1 (stereo not given) | -9.8% | 2.2 | -19.0 | 0.1% | -1.2% | -1.4%
